D1 PAM – enhances dopamine response at the human D1 receptor | HEK293 TREx D1 cells, calcium flux, dopamine EC20 potentiation | potentiation, % at 10 µM | 0.036% of 360,000 active; in the data active = potentiation above about 30%; also: 0% is about no effect
D3 ag – agonists of human D3 dopamine receptor; P35462; D3R DiscoveRx beta-arrestin cells, luminescence, 90 min; max activation, %; 0.58% of 410,000 active; AID 652048; in the data active = max activation above about 30%; also: 0% is about no effect
Target sequence (P35462 whole entry, looked up): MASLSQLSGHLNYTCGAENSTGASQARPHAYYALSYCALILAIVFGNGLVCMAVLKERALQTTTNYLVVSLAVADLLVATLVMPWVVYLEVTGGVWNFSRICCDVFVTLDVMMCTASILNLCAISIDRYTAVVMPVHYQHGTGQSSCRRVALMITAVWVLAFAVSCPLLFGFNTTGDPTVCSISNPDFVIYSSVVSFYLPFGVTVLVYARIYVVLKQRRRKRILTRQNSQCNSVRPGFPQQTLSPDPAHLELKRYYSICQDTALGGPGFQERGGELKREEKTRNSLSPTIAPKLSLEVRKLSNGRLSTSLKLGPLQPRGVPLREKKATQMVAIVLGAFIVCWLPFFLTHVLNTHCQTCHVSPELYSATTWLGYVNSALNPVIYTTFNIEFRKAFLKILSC
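Agonist mode: compounds and dopamine controls were applied to plated cells for 90 min at 37 degrees C after an overnight attachment at 1500 cells/well. Luminescent read-out followed 30 - 60 minutes at room temperature with DiscoveRx detection reagent.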
D3 antag – blocks the human D3 dopamine receptor. AID 652054. D3R cells, DiscoveRx beta-arrestin luminescence, antagonist mode; stronger effect = lower value. P35462. 2.5% of 360,000 active. max response, negative = inhibition, %; in the data active = max response below about -50%; inconclusive = no clear call, values can overlap the other calls; also: % is scaled to controls: 0 for no effect and ±100 for the full control effect
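Cells expressing the human receptor were seeded at 1500 cells/well, incubated overnight at 37 degrees C in 5% CO2, then exposed to library compounds with dopamine controls for 90 minutes at 37 degrees C before luminescent detection.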
D1 ag – agonists of human D1 dopamine receptor. AID 504660. P21728. 1% of 360,000 active. activation, % at 2 µM. HEK293 T-REx D1 cells, calcium flux, agonist mode; in the data active = activation above about 30%; also: 0% is about no effect
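Agonism was scored from calcium flux recorded over 180 s (1 read/s) after pintool compound addition, following a 10-cycle baseline. Cells were inducible force-coupled HEK293 TREx D1, plated overnight at 30 C and loaded with no-wash calcium dye.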
D1 antag – blocks dopamine activation of the human D1 receptor. activity change, negative = inhibition, % at 10 µM. HEK293 TREx D1 cells, calcium flux, dopamine EC80; stronger effect = lower value. P21728. 3.2% of 360,000 active; in the data active = activity change below about -30%; also: % is scaled to controls: 0 for no effect and ±100 for the full control effect
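After overnight tetracycline induction at 30 C, force-coupled D1 HEK293 cells took up a no-wash calcium dye at room temperature. Compounds were added and monitored 180 s, and the response to EC80 dopamine was then recorded.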
Numbers without * were called inactive; ? = inconclusive; / = not tested or not shown. An excerpt weighted towards active compounds, which were near 6% of everything screened.

SMILES	D1 PAM	D3 ag	D3 antag	D1 ag	D1 antag
CC(=O)Nc1ccc(S(=O)(=O)Nc2ccc3c(c2)OCCO3)cc1Cl	-11	25	5	13	-31*
Cc1cc(S(=O)(=O)Nc2ccc(C(=O)N3CCN(c4ccccc4O)CC3)cc2)ccc1F	-3	32*	43	1	7
COC(=O)c1cccc(S(=O)(=O)N2CCN(c3nc4ccccc4s3)CC2)c1	2	6	-68*	1	8
Cc1nnc(NC(=O)c2cccc(NC(=O)C(C)C)c2)s1	1	0	-7	3	-9
Cc1c(NC(=O)COC(=O)c2ccccc2Cl)c(=O)n(-c2ccccc2)n1C	-7	0	15	1	3
CCN(CC)CC#CCC(O)(c1ccccc1)c1ccc(Br)cc1 (configuration not stated)	-4	-9	-24	32*	-40*
Cc1ccc(C(=O)Nc2nnc([C@H]3C[C@H](O)[C@@H](CO)O3)s2)cc1	/	-15	-77*	/	/
COCCCNCCCCOc1cccc(Br)c1	-3	-5	-61*	5	3
O=C(/C=C/c1cc2ccccc2o1)c1ccccc1O	7	-9	-23	3	5
O=S(=O)(c1cccc(F)c1)N1CCc2sccc2C1c1ccc(OC(F)(F)F)cc1 (configuration not stated)	-1	-17	-23	27	-41*
c1ccc(C2CCC(N3CCN(c4ccccc4)CC3)CC2)cc1 (configuration not stated)	-10	-6	-52*	-3	16
Nc1nonc1C(=O)OCC(=O)N1CCOCC1	2	1	-5	4	-18
O=C(OCC#CCNc1nnc(-c2cccc3ccccc23)o1)c1cccs1	5	/	/	3	1
CCC(C)N(CCNC(=O)c1ccc2c(c1)NC(=O)c1ccccc1S2)C1CCCCC1 (configuration not stated)	-2	-25	-12	30*	1
CCCCCC(=O)N(O)C1CC(=O)N(c2ccccc2)C1=O (configuration not stated)	2	-4	-86*	3	22
CCOc1ccc(CNC(=O)C2CCCN(S(=O)(=O)N(C)c3ccc(F)cc3)C2)cc1OC (configuration not stated)	-6	5	/	34*	-27
C=CCN1C=CC(=CC=C(C#N)C#N)C=C1	-10	3	12	96*	-16
COC(=O)c1ccc(NC(=S)N2CCN(Cc3ccccc3)CC2)cc1	-6	-2	-9	17	-43*
Cc1cc(C)c2nc(N3CCCC(C(=O)NCc4ccccc4F)C3)sc2c1 (configuration not stated)	-5	9	/	1	-2
Cc1cc(OCC(=O)Nc2cccc(S(=O)(=O)NC3=NCCCCC3)c2)ccc1Cl	-2	-4	23	5	-31*
O=C(Nc1ccc2c(c1)oc1ccccc12)c1ccncc1	-3	-2	-9	5	-24
Cc1ccccc1CN1CCN(CC2CC2)CC1CCO (configuration not stated)	-2	-6	-82*	-4	1
O=C(Nc1ccc(Br)cc1)c1cccc(S(=O)(=O)Nc2ccccn2)c1	-4	-9	-16	6	-62*
Cc1ccc(CNC(=O)CCc2c(C)nc3c4c(C)cc(C)nc4nn3c2C)cc1	-2	-11	/	-3	2
c1cnc2c(c1)ccc1cccnc12	-8	-14	-76*	5	0
SMILES	D1 PAM	D3 ag	D3 antag	D1 ag	D1 antag
Cc1ccc(C2c3c(-c4cc(C)ccc4O)n[nH]c3C(=O)N2Cc2ccco2)cc1 (configuration not stated)	9	12	/	1	12
CCCCOc1ccc(C(=O)Nc2ccc3c(c2)N(C(C)=O)CCC3)cc1	1	1	/	0	12
[O-][n+]1c2c(c3c4non(O)c4ccc31)CCCC2	-4	5	-10	21	-31*
CCCN1CCN(c2nnc(-n3cccc3C(=O)Nc3cc(Cl)ccc3C)s2)CC1	-2	-14	/	3	-1
CCCCC(=O)OCC(=O)[C@H]1[C@H](C)C[C@H]2[C@@H]3C[C@H](F)C4=CC(=O)C=C[C@]4(C)[C@@]3(F)[C@@H](O)C[C@@]21C	/	9	/	/	/
Cc1ccc(C)c(CN2C(=O)c3ccccc3Sc3ccc(C(=O)NCc4ccco4)cc32)c1	-1	-3	/	8	7
O=C(COc1ccc2ccccc2c1)NC1CC(=O)N(c2cccc(F)c2)C1 (configuration not stated)	-1	-2	/	21	/
COc1ccc(C2=C(C)C(=O)N(Cc3ccc(C(=O)NCc4cccc(C)c4)cc3)S2(=O)=O)cc1	0	-7	/	0	-3
CCOC(=O)c1ccccc1NC(=O)CSc1nc2ncccc2o1	-6	7	/	-1	-6
COc1ccccc1Nc1nc(N)nc(CN2CCCCC2)n1	-2	3	-17	3	1
CCCCN1CC(=O)N2[C@@H]3c4cc(OC)ccc4OC[C@@H]3[C@H](C(=O)OCC)[C@]2(C)C1=O	/	49*	14	/	/
CN(C)c1cccc(C(=O)OCC(=O)N(C)c2ccccc2)c1	1	2	-4	4	1
CC(C)OCc1cc(CN2CCN(c3ccccc3)CC2)c(O)c2ncccc12	-3	-20	/	-2	0
Cc1ccc(S[C@@H](CCN2CC[C@H](O)CCC2=O)c2ccccc2)cc1	-3	5	0	0	-31*
COc1ccc(-n2ncc(C(=O)N3CCc4ccccc4C3)c2C2CCN(C(=O)OC(C)(C)C)CC2)cc1	0	5	/	0	4
O=Cc1s/c(=N\S(=O)(=O)c2ccccc2)n(CCCCl)c1Cl	-12	-24	-120*	0	-29
N#CC1=C(N)Oc2c(oc(CO)cc2=O)C1c1ccccc1[N+](=O)[O-] (configuration not stated)	-7	21	-4	0	-35*
Cc1nn(-c2ccccc2)c(/N=C/c2ccc(O)cc2)c1-c1ccccc1	-8	4	16	1	-44*
O=C(NCc1ccccc1C(F)(F)F)C1CC(c2cccc(F)c2)=NO1 (configuration not stated)	-9	10	18	1	-91*
CN=c1scc(C)n1/N=C/c1ccc2c(c1)OCO2	6	-6	-19	1	-11
O=C(Nc1cccc(Cl)c1)c1ccccc1	-5	0	-5	0	1
Nc1cc(=O)[nH]c(SCC(=O)N2CCN(S(=O)(=O)c3ccc4ccccc4c3)CC2)n1	-1	1	3	-4	-14
Cc1ccc(S(=O)(=O)NC2CCCCCCC2)cc1	4	-3	-15	3	-11
C[C@@H]1CN([C@@H](C)CO)C(=O)c2cc(Br)cnc2O[C@H]1CN(C)Cc1cccnc1	/	8	23	/	/
COc1ccc(C(=O)NCc2cc(C)nc3ccccc23)cc1	3	0	13	20	-4
